Out of some 39,000 compounds screened, about 3,300 (8.5%) were called active. Many of the other results were omitted from the sample, so actives are more common in it than they were.

This assay relates to HepG2. The assay is described as follows: cytotoxicity call (relative viability < 0.9). Particulars: 10 µM.
As for `C[C@@H]1CN([C@H](C)CO)C(=O)c2cc(NC(=O)Nc3ccc4c(c3)OCO4)ccc2O[C@@H]1CN(C)Cc1ccc(Cl)c(Cl)c1`, the cytotoxicity call was “inactive”.

Regarding `Cc1ccc(S(=O)(=O)N(C)C[C@@H]2Oc3cc(C#Cc4ccccc4)ccc3S(=O)(=O)N([C@H](C)CO)C[C@H]2C)cc1`, the cytotoxicity call is “inactive”. Under `Cc1ccc(S(=O)(=O)N2C[C@H](O)COC[C@@H]3O[C@H](CC(=O)N[C@H]4CCN(Cc5ccccc5)C4)CC[C@H]32)cc1` stands “inactive”; under `CN1[C@@H]2c3ccc(-c4ccccc4)c(=O)n3C[C@H]1[C@H](CO)[C@H]2C(=O)NCCCN1CCOCC1`, “inactive”. `C[C@@H]1CN([C@@H](C)CO)C(=O)c2cc(NS(=O)(=O)c3cn(C)cn3)ccc2O[C@H]1CN(C)S(=O)(=O)c1cccs1`: the cytotoxicity call is “active”. With `COC(=O)c1sccc1NC(=O)Cn1cnc2c1c(=O)n(C)c(=O)n2C` the entry was “inactive”; with `COc1ccccc1C(=O)Nc1ccc2c(c1)C(=O)N(C)[C@H]1CC[C@@H](CC(=O)NCCc3ccncc3)O[C@@H]1CO2`, “inactive”; with `COc1cc(NC(=O)c2cccc(-n3cc(NC(=O)Nc4cccc(C)c4)cn3)c2)cc(OC)c1OC`, “active”. Under `COc1ccc(CNC(=O)C[C@H]2C[C@H]3c4cc(NS(=O)(=O)c5ccc(F)cc5)ccc4O[C@H]3[C@H](CO)O2)cc1` stands “inactive”. `C[C@@H]1CN([C@H](C)CO)C(=O)c2cc(NS(=O)(=O)c3ccccc3)ccc2O[C@H]1CN(C)C(=O)Nc1cccc2ccccc12`: the cytotoxicity call was “inactive”.

Take `CC1(C)C(=O)C=CC2(C)C1C=CC1(C)C2CCC2(C)C(c3ccoc3)OC(=O)C3OC312` (centres undefined): the cytotoxicity call was “active”. On to `COc1ccccc1C(=O)Nc1ccc2c(c1)C(=O)N(C)[C@H]1CC[C@@H](CC(=O)NCCc3ccncc3)O[C@H]1CO2`, for which the cytotoxicity call is “inactive”. For `C[C@@H]1CN([C@H](C)CO)C(=O)Cc2cc(NC(=O)Nc3ccc4c(c3)OCO4)ccc2O[C@H]1CN(C)Cc1ccc(-c2ccccc2)cc1`, the cytotoxicity call is “inactive”. `C[C@H]1CCCCO[C@H](CN(C)C(=O)NC2CCCCC2)[C@@H](C)CN([C@@H](C)CO)C(=O)c2cc(NC(=O)NC3CCCCC3)ccc2O1`: the cytotoxicity call is “inactive”. In the case of `C[C@@H]1CCCCO[C@@H](CN(C)C(=O)Nc2ccc3c(c2)OCO3)[C@H](C)CN([C@H](C)CO)C(=O)c2cc(NC(=O)NC3CCCCC3)ccc2O1`, the cytotoxicity call was “inactive”. `C[C@@H]1CCCCO[C@@H](CN(C)C(=O)Nc2ccc3c(c2)OCO3)[C@@H](C)CN([C@@H](C)CO)C(=O)c2cc(NC(=O)Nc3ccc4c(c3)OCO4)ccc2O1`: the cytotoxicity call was “inactive”. Consider `C/C=C/c1ccc2c(c1)O[C@H](CN(C)C(=O)c1ccc3c(c1)OCO3)[C@H](C)CN([C@@H](C)CO)S2(=O)=O`, for which the cytotoxicity call was “inactive”.

For the molecule `O=C(Oc1ccccc1C(=O)O)c1ccccc1O`, the cytotoxicity call was “inactive”. On to `COc1ccc(S(=O)(=O)Nc2ccc3c(c2)C(=O)N([C@H](C)CO)C[C@@H](C)[C@@H](CN(C)Cc2ccc(Oc4ccccc4)cc2)O3)cc1`, for which the cytotoxicity call is “inactive”. As to `C=C1SC(Nc2c(C)cccc2C)=NC12CCCCC2`, the cytotoxicity call was “active”. With `Cn1cccc1CNCCCN1CCOCC1` the entry was “inactive”; with `O.O=C(O)C1C(O)CCC2CN3CCc4c([nH]c5ccccc45)C3CC21` (centres undefined), “inactive”; with `COc1ccc(NC(=O)Nc2ccc3c(c2)C(=O)N([C@H](C)CO)C[C@H](C)[C@H](CN(C)Cc2ccc(C(F)(F)F)cc2)OCCCC[C@H](C)O3)cc1`, “inactive”. Turning to `C[C@H]1CN([C@@H](C)CO)C(=O)c2cc(C#CC3(O)CCCC3)cnc2O[C@H]1CN(C)C(=O)Cc1ccccc1`, the cytotoxicity call was “inactive”.

`C[C@H]1CCCCO[C@@H](CN(C)C(=O)Nc2cccc3ccccc23)[C@@H](C)CN([C@@H](C)CO)C(=O)c2cc(NS(=O)(=O)c3cn(C)cn3)ccc2O1`: the cytotoxicity call is “active”. Consider `COc1cc(C(=O)N2CCN(CCN3C(=O)c4cccc5cccc(c45)C3=O)CC2)cc(OC)c1OC`, for which the cytotoxicity call is “inactive”. With `C[C@H](CO)N1C[C@H](C)[C@H](CN(C)Cc2ccccc2)OCCCC[C@H](C)Oc2ccc(NC(=O)Nc3cccc4ccccc34)cc2C1=O` the entry was “inactive”; with `Cl.N=C(N)NC(=N)NCCc1ccccc1`, “inactive”. For the molecule `C[C@@H]1CN([C@@H](C)CO)C(=O)Cc2cc(NC(=O)Cc3ccccc3)ccc2O[C@@H]1CN(C)S(=O)(=O)c1ccc(F)cc1`, the cytotoxicity call was “inactive”. Consider `COc1ccc(CN(C)C[C@H]2Oc3ccc(NC(=O)Nc4cccc5ccccc45)cc3CC(=O)N([C@@H](C)CO)C[C@@H]2C)cc1`, for which the cytotoxicity call is “active”. With `C[C@H]1CCCCO[C@@H](CN(C)C(=O)NC2CCCCC2)[C@@H](C)CN([C@@H](C)CO)C(=O)c2cc(NC(=O)Cc3ccccc3)ccc2O1` the entry was “inactive”. For `COc1ccc([Si](C)(C)[C@H]2[C@H](CCO)O[C@@]3(C(=O)N(Cc4cccc(N5C(=O)c6cccc7cccc5c67)c4)c4ccccc43)[C@@H]2C)cc1`, the cytotoxicity call was “active”. On to `Cc1ccc(S(=O)(=O)Nc2ccc3c(c2)C(=O)N([C@H](C)CO)C[C@@H](C)[C@@H](CN(C)CC2CCCCC2)OCCCC[C@H](C)O3)cc1`, for which the cytotoxicity call was “active”.

In the case of `O=C(C[C@@H]1CC=CC[C@H](NC(=O)OCC2c3ccccc3-c3ccccc32)C(=O)O[C@H](c2ccccc2)CNC1=O)N[C@H](CO)Cc1ccccc1`, the cytotoxicity call was “inactive”. Regarding `CC(C)C[C@H](NP(=O)(O)O[C@H]1O[C@@H](C)[C@@H](O)[C@@H](O)[C@@H]1O)C(=O)N[C@H](Cc1c[nH]c2ccccc12)C(=O)O`, the cytotoxicity call is “inactive”.

Consider `C[C@@H]1CN([C@@H](C)CO)C(=O)c2cccc(NS(=O)(=O)c3ccc(F)cc3)c2O[C@H]1CN(C)Cc1ccc(-c2ccccc2)cc1`, for which the cytotoxicity call is “inactive”.

`CN1C(=O)c2cc(NC(=O)c3ccno3)ccc2OC[C@H]2O[C@@H](CC(=O)NC3Cc4ccccc4C3)CC[C@@H]21`: the cytotoxicity call is “inactive”.

Regarding `Cc1ccc(S(=O)(=O)N(C)C[C@H]2OCCCC[C@H](C)Oc3ccc(NS(=O)(=O)c4ccc(F)cc4)cc3C(=O)N([C@@H](C)CO)C[C@@H]2C)cc1`, the cytotoxicity call was “inactive”. On to `C[C@@H]1CN([C@@H](C)CO)C(=O)c2cc(NC(=O)Nc3ccc4c(c3)OCO4)ccc2O[C@@H](C)CCCCO[C@@H]1CN(C)Cc1ccccc1`, for which the cytotoxicity call is “active”. In the case of `C[C@@H]1CN([C@H](C)CO)C(=O)Cc2cc(NC(=O)C3CCCCC3)ccc2O[C@H]1CN(C)S(=O)(=O)c1cn(C)cn1`, the cytotoxicity call was “inactive”. Under `COc1ccc(CCN(C)CCCOc2ccc(S(=O)(=O)c3[nH]c4ccccc4c3C(C)C)cc2)cc1OC` stands “active”.

For `C[C@H](CO)N1C[C@H](C)[C@H](CN(C)Cc2ccncc2)OCCCC[C@H](C)Oc2ccc(NC(=O)Nc3ccc(C(F)(F)F)cc3)cc2C1=O`, the cytotoxicity call is “active”.

With `CCN1[C@@H]2O[C@@H]3O[C@H]4[C@H](O[C@H]3O[C@@H]2N(CC)S1(=O)=O)N(CC)S(=O)(=O)N4CC`, the cytotoxicity call is “inactive”. For `Cc1ccc(S(=O)(=O)Nc2ccc3c(c2)C(=O)N([C@H](C)CO)C[C@H](C)[C@H](CN(C)S(=O)(=O)c2ccc(F)cc2)OCCCC[C@H](C)O3)cc1`, the cytotoxicity call is “inactive”.

In the case of `O=c1[nH][n+](-c2ccccc2)no1`, the cytotoxicity call is “inactive”.

In the case of `C[C@@H]1CCCCO[C@H](CN(C)Cc2ccc(C(=O)O)cc2)[C@@H](C)CN([C@@H](C)CO)C(=O)c2cc(NC(=O)NC3CCCCC3)ccc2O1`, the cytotoxicity call is “inactive”. For the molecule `C[C@H](CO)N1C[C@H](C)[C@@H](CN(C)CC2CCCCC2)OCCCC[C@H](C)Oc2ccc(NC(=O)c3ccncc3)cc2C1=O`, the cytotoxicity call was “inactive”.

As for `COc1ccc(NC(=O)Nc2ccc3c(c2)C(=O)N([C@H](C)CO)C[C@H](C)[C@@H](CN(C)CC2CCCCC2)OCCCC[C@H](C)O3)cc1`, the cytotoxicity call is “inactive”. As to `Cc1noc(C)c1NC(=O)N(C)C[C@@H]1OCCCC[C@H](C)Oc2ccc(NC(=O)Nc3ccc(C(F)(F)F)cc3)cc2C(=O)N([C@@H](C)CO)C[C@@H]1C`, the cytotoxicity call was “active”. Consider `C[C@@H]1CN([C@@H](C)CO)C(=O)Cc2cc(NC(=O)Nc3ccc4c(c3)OCO4)ccc2O[C@@H]1CN(C)Cc1ccc(Oc2ccccc2)cc1`, for which the cytotoxicity call is “active”. `C[C@@H]1CCCCO[C@H](CN(C)S(=O)(=O)c2ccccc2)[C@@H](C)CN([C@@H](C)CO)C(=O)c2cc(NC(=O)Nc3ccc(F)cc3)ccc2O1`: the cytotoxicity call was “inactive”. As to `Cc1noc(C)c1S(=O)(=O)Nc1ccc2c(c1)CC(=O)N([C@H](C)CO)C[C@@H](C)[C@@H](CN(C)Cc1ccc(Oc3ccccc3)cc1)O2`, the cytotoxicity call was “inactive”. For `C[C@@H]1[C@@H]([Si](C)(C)F)[C@H](CCO)O[C@@]12C(=O)N(Cc1cccc(N3C(=O)c4cccc5cccc3c45)c1)c1ccccc12`, the cytotoxicity call was “inactive”. Under `O=S(=O)(O)O/N=C(\Cc1ccc(O)cc1)S[C@H]1O[C@H](CO)[C@@H](O)[C@H](O)[C@H]1O` stands “inactive”; under `CC(C)NC(=O)NCC[C@H]1CC[C@H](NC(=O)CN(C)C)[C@H](CO)O1`, “inactive”; under `C[C@@H]1CN([C@@H](C)CO)C(=O)Cc2cc(NC(=O)Nc3cccc4ccccc34)ccc2O[C@H]1CN(C)Cc1ccncc1`, “inactive”. With `O=C(CCCCCNC(=O)OCCCCO[C@@H]1C[C@H](C2CCCCC2)C=C(C(=O)N2CCOCC2)O1)NO` the entry was “inactive”; with `COc1ccc(NC(=O)N(C)C[C@@H]2Oc3c(NC(=O)CCCCCC(=O)Nc4ccccc4N)cccc3C(=O)N([C@@H](C)CO)C[C@H]2C)cc1`, “inactive”.

On to `Cc1noc(C)c1S(=O)(=O)Nc1ccc2c(c1)CC(=O)N([C@H](C)CO)C[C@H](C)[C@H](CN(C)C(=O)Nc1ccccc1)O2`, for which the cytotoxicity call was “inactive”. Regarding `C[C@@H]1CN([C@@H](C)CO)C(=O)c2cc(NS(=O)(=O)c3ccc(Cl)cc3)ccc2O[C@@H](C)CCCCO[C@H]1CN(C)C(=O)CCC(F)(F)F`, the cytotoxicity call is “inactive”.

Consider `CO[C@@H](C(=O)N(C)C[C@@H]1OCc2ccccc2-c2c(n(C)c3ccccc23)C(=O)N([C@@H](C)CO)C[C@H]1C)c1ccccc1`, for which the cytotoxicity call is “inactive”.

Consider `Nc1ccc(C(=O)O)c(O)c1`, for which the cytotoxicity call was “inactive”.

Regarding `O=C(CN1CCNCC1)c1ccc(F)cc1`, the cytotoxicity call is “inactive”.

Turning to `Cn1c(=O)c2c(ncn2CCNC2=NCCC2)n(C)c1=O`, the cytotoxicity call is “inactive”.

For the molecule `COc1ccc(NC(=O)Nc2ccc3c(c2)CC(=O)N([C@@H](C)CO)C[C@@H](C)[C@@H](CN(C)Cc2ccc(Oc4ccccc4)cc2)O3)cc1`, the cytotoxicity call was “active”. Regarding `C[C@@H]1CN([C@@H](C)CO)C(=O)Cc2cc(NC(=O)Cn3cnnn3)ccc2O[C@@H]1CN(C)C(=O)Nc1ccc2c(c1)OCO2`, the cytotoxicity call is “inactive”. With `CCNC(=O)N1CCN(CCO)CC1` the entry was “inactive”; with `CN(C)CCCCCCNC(=O)[C@@H]1C[C@@H]2C(=O)N[C@@H](CCCC[N+](C)(C)C)C(=O)N2[C@@H]1c1cccc(OCCO)c1`, “inactive”; with `Cc1ccc(S(=O)(=O)Nc2ccc3c(c2)C(=O)N([C@@H](C)CO)C[C@@H](C)[C@H](CN(C)C(=O)C2CCCCC2)OCCCC[C@@H](C)O3)cc1`, “inactive”.
